Six1-Eya2 blk – blocks human Six1 binding to Eya2. Q15475+O00167. AlphaScreen GST-Six1/His-Eya2 binding, biochemical; stronger effect = lower value. activity change, % (no concentration beside the values). hit rate 0.56% among 360,000; in the data active = activity change below about -65%; inconclusive = mostly about -30% to -63%; note: % is set by controls: 0 for no effect and ±100 for the full control effect
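Homogeneous AlphaScreen proximity assay pairing GST-Six1 with His-tagged Eya2 (added as 5X mix: 250 nM and 500 nM) in 50 mM Tris pH 8.0, 300 mM NaCl, 1 mM TCEP. Glutathione donor and nickel acceptor beads; 1 h, 37 °C, dark.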
BAZ2B inh – inhibitors of human BAZ2B bromodomain. Q9UIF8. AlphaScreen BAZ2B-H3K14Ac peptide displacement. Potency, µM (top dose mostly 114 µM), for the others: at the top dose activity change, negative = inhibition, hits mostly inhibitors. hit rate 4.4% among 360,000. AID 504333; note: potency is the fitted concentration of half-maximal effect; % is set by controls: 0 for no effect and ±100 for the full control effect; nearly all actives have a fitted effect of over 60% in size
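Complex of BAZ2B and biotin-H3K14Ac (50 nM apiece) forms over 30 min at RT, then faces library compounds up to 110 uM for another 30 min; AlphaScreen beads added, 20 min dark incubation, luminescence read.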
JMJD2A Tudor – blocks the human JMJD2A Tudor domain. O75164. AlphaScreen JMJD2A-Tudor / H3K4me3 peptide binding. Potency, µM (titrated, usually from 114 µM), without a hit: at the highest dose activity change, negative = inhibition, hits mostly inhibitors. hit rate 4.4% among 390,000; note: potency is the fitted concentration of half-maximal effect; % is set by controls: 0 for no effect and ±100 for the full control effect; nearly all actives have a fitted effect of over 50% in size
G9a block – blocks human histone lysine methyltransferase G9a; Potency, µM (highest dose often 102 µM), for the others: top-dose activity, negative = inhibition, hits mostly inhibitors; Q96KQ7; AID 504332; G9a H3K9 monomethylation, AlphaScreen, 2 h; hit rate 8.8% among 350,000; note: potency is the fitted concentration of half-maximal effect; % is set by controls: 0 for no effect and ±100 for the full control effect; nearly all actives have a fitted effect of over 75% in size
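Chemiluminescent proximity detection of H3K9 monomethylation, read after 10 min bead incubation in the dark. Reaction: 20 nM G9a, 500 nM biotin-H3K9 peptide, 20 uM SAM cofactor, 2 h, room temperature, following 15 min enzyme-compound preincubation.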
CtBP-E1A inh – blocks the CtBP interaction with E1A; AlphaScreen GST-E1A/His-CtBP binding, 1536-well; stronger effect = lower value; activity change, % (no concentration beside the values); AID 651724; hit rate 0.49% among 340,000; in the data active = activity change below about -65%; inconclusive = mostly about -30% to -63%; note: % is set by controls: 0 for no effect and ±100 for the full control effect
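In 5 uL wells, 23 nL compound meets equimolar GST-E1A and His-CtBP (5X stock 125 nM each) for 2 h, 37 °C. Beads (5X, 50 ug/mL) then 1 h, 37 °C, dark.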
HP1b binding inh – blocks HP1-beta chromodomain binding to methylated histone tails; AlphaScreen HP1-beta / biotin-H3K9me3 peptide binding; Potency, µM (top dose mostly 114 µM), for the others: at the highest dose activity change, negative = inhibition, usual class: inhibitors; hit rate 0.56% among 390,000; AID 540317; note: potency is the fitted concentration of half-maximal effect; nearly all actives have a fitted effect of over 70% in size
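HP1-beta protein (50 nM final) preincubated 30 min at room temperature with biotinylated H3(1-18)K9me3 peptide (50 nM) in PBS pH 7.4, 0.01% Tween-20, then compound added for 30 min. AlphaScreen streptavidin donor/nickel chelate acceptor beads (10 ug/mL final), 30 min dark, luminescence read.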
An asterisk follows results filed as active; [ ] = dose if it differs, or a comment. Only some compounds are listed: those with a hit (about 10% of all), similar ones and a draw of the others. Unless noted, calls come from the whole dose curve; as a rule, active = well fitted inhibition curve with a large enough effect; inconclusive = small, poorly fitted or top-dose-only effect; inactive = no such curve, though single readings can be large or run the other way.

What do the screens show for `CC1CN(Cc2csc(-c3ccc(Cl)cc3)n2)CC(C)O1` (configuration not stated)?
Six1-Eya2 blk: -10.9; BAZ2B inh: 50.1µM*; JMJD2A Tudor: 10µM*; G9a block: 39.8µM*; CtBP-E1A inh: 4.6; HP1b binding inh: inconclusive

What do the screens show for `Cc1cccc(N2CCN(C(=O)Cc3c(C(=O)O)c(C)cn3C)CC2C)c1` (configuration not stated)?
BAZ2B inh: -11.8%; JMJD2A Tudor: -14.7%; G9a block: -2.3%[59 µM]; HP1b binding inh: 9.3%

What do the screens show for `O=C(Nc1ccn(CCCNCC(c2ccccc2)c2ccccc2)c(=O)n1)OCc1ccccc1`?
Six1-Eya2 blk: -6.8; CtBP-E1A inh: -5.6

What do the screens show for `CCSC1=C(C#N)C(c2ccccc2Cl)C(C(=O)c2cccs2)C(O)(C(F)(F)F)N1` (configuration not stated)?
Six1-Eya2 blk: -5.1; BAZ2B inh: -8.4%; JMJD2A Tudor: -16.8%[57.1 µM]; G9a block: 10µM*; CtBP-E1A inh: -0.8; HP1b binding inh: 44.9%

Results for c1ccc(N2CCN(c3ccccc3)C2c2cccnc2)cc1 ?
Six1-Eya2 blk: -9.7; BAZ2B inh: inconclusive; JMJD2A Tudor: inconclusive; G9a block: inconclusive; CtBP-E1A inh: -11.5; HP1b binding inh: -18.1%

How did COC(=O)[C@@]1(Cc2ccc(F)cc2)[C@H]2c3cc(C(=O)N4CCCC4)n(CCSCCO)c3C[C@H]2CN1C(=O)c1ccccc1 do in these assays?
Six1-Eya2 blk: -1.3; CtBP-E1A inh: 0.0

What do the screens show for `CCCCNCCCOc1cccc(Cl)c1`?
Six1-Eya2 blk: 14.8; BAZ2B inh: 6.2%; JMJD2A Tudor: -5.8%; G9a block: 23.9%[12.7 µM]; CtBP-E1A inh: 8.6; HP1b binding inh: 18.1%

How did COc1ccc(-c2ccc3c(n2)sc2c(=O)[nH]c(=O)[nH]c23)cc1OC do in these assays?
BAZ2B inh: -38.5%; G9a block: 3.55µM*

Results for Cc1ccc(N(C(=O)Cn2nnc3ccccc32)C(C(=O)NCc2ccco2)c2ccc(C)o2)cc1 (configuration not stated) ?
Six1-Eya2 blk: 0.0; BAZ2B inh: -36.6%; JMJD2A Tudor: -12.3%; G9a block: inconclusive; CtBP-E1A inh: 4.1; HP1b binding inh: 5.1%

Results for Cc1nc(N)sc1-c1csc(Nc2cccc(O)c2)n1 ?
Six1-Eya2 blk: -69.0*; BAZ2B inh: 56.2µM*; JMJD2A Tudor: inconclusive; G9a block: 44.7µM*; CtBP-E1A inh: inconclusive; HP1b binding inh: inconclusive

What do the screens show for `CN(C)c1ccc(C2(c3ccc(N(C)C)cc3)OC(=O)c3cc(N)ccc32)cc1`?
Six1-Eya2 blk: inconclusive; BAZ2B inh: 17.8µM*; JMJD2A Tudor: 28.2µM*; G9a block: 16.3%[2.33 µM]; CtBP-E1A inh: inconclusive; HP1b binding inh: 15.8µM*

How did CCc1ccccc1N1CC23C=CC(O2)C(C(=O)O)C3C1=O (configuration not stated) do in these assays?
Six1-Eya2 blk: 32.2; BAZ2B inh: -4.9%; JMJD2A Tudor: 22.4µM*; G9a block: -22.8%[59 µM]; CtBP-E1A inh: 0.0; HP1b binding inh: 10.5%

How did Cc1ccccc1NC(=O)NC1(C(=O)N2CCOCC2)CCCCC1 do in these assays?
Six1-Eya2 blk: 4.9; BAZ2B inh: 4.6%; JMJD2A Tudor: -5.5%; G9a block: 7.4%; CtBP-E1A inh: 1.4; HP1b binding inh: 34.2%

How did COC(=O)c1sccc1S(=O)(=O)N1CCN(c2ccc(C)cc2C)CC1 do in these assays?
BAZ2B inh: -0.2%; JMJD2A Tudor: 3.3%; G9a block: 11.2%[59 µM]; HP1b binding inh: 50.3%

Results for CCOC(=O)c1c(C)[nH]c(C)c1S(=O)(=O)N1CCN(c2ccc(Cl)cc2)CC1 ?
BAZ2B inh: -38.8%; JMJD2A Tudor: -32.4%; G9a block: inconclusive; HP1b binding inh: -6.0%

What do the screens show for `COc1ccc2c(c1)C(C)CC(C)(C)N2C(=O)NC1CCCCC1` (configuration not stated)?
Six1-Eya2 blk: -4.7; BAZ2B inh: inconclusive; JMJD2A Tudor: -31.5%; G9a block: 44.7µM*; CtBP-E1A inh: 0.0; HP1b binding inh: -10.6%

Results for COc1ccc(NS(=O)(=O)c2cc(OC)ccc2OC)cc1 ?
Six1-Eya2 blk: 8.9; JMJD2A Tudor: -6.9%; CtBP-E1A inh: 8.3; HP1b binding inh: 18.4%

What do the screens show for `Cc1ccc(-n2c(C)c([N+](=O)[O-])c3ccc(O)c(CN(C)C)c32)cc1`?
Six1-Eya2 blk: -4.8; BAZ2B inh: -37.4%; JMJD2A Tudor: -18.2%; G9a block: inconclusive; CtBP-E1A inh: -2.9; HP1b binding inh: inconclusive

What do the screens show for `Cc1cc(C)c2c(=O)[nH]c(SCC(=O)Nc3ccccc3)nc2n1`?
Six1-Eya2 blk: -5.2; BAZ2B inh: 2.5%; JMJD2A Tudor: -15.1%; G9a block: 16.2%[59 µM]; CtBP-E1A inh: -4.3; HP1b binding inh: 21.4%

How did Cc1cc(/C=C(/C#N)c2nc3ccccc3[nH]2)c(C)n1-c1cccc([N+](=O)[O-])c1 do in these assays?
Six1-Eya2 blk: 0.0; BAZ2B inh: inconclusive; JMJD2A Tudor: 89.1µM*; G9a block: 11.2µM*; CtBP-E1A inh: inconclusive; HP1b binding inh: -19.2%

How did Cc1ccc(-c2nn(CCC(=O)O)cc2/C=C\C(=O)c2ccc(Br)cc2)cc1 do in these assays?
Six1-Eya2 blk: 9.6; BAZ2B inh: inconclusive; JMJD2A Tudor: inconclusive; G9a block: 25.1µM*; CtBP-E1A inh: 0.0; HP1b binding inh: 23.7%

How did Cc1cccc(C)c1NC(=O)COC(=O)c1cccc2c1C(=O)c1ccccc1C2=O do in these assays?
Six1-Eya2 blk: 2.4; BAZ2B inh: -5.8%; JMJD2A Tudor: -1.1%; G9a block: inconclusive; CtBP-E1A inh: -1.2; HP1b binding inh: 9.6%

How did Cc1nnc(N2C(=O)c3cccc4c([N+](=O)[O-])ccc(c34)C2=O)s1 do in these assays?
Six1-Eya2 blk: -2.4; BAZ2B inh: -21.1%; JMJD2A Tudor: -4.7%; G9a block: 50.1µM*; HP1b binding inh: 54.4%

What do the screens show for `COc1ccc(C(=O)Nc2ccccc2C(=O)Nc2ccccc2C(=O)O)cc1`?
Six1-Eya2 blk: -65.6*; BAZ2B inh: -30.4%; JMJD2A Tudor: -17.8%; G9a block: -3.3%[0.501 µM]; CtBP-E1A inh: -76.6*; HP1b binding inh: 25.9%

What do the screens show for `COc1ccc(-c2cc(C(F)(F)F)n3nc(C(=O)OC(C)C)cc3n2)cc1`?
BAZ2B inh: 14.6%; JMJD2A Tudor: 9.3%; G9a block: 22.8%[59 µM]; HP1b binding inh: 63.6%

What do the screens show for `Cc1ccc(NS(=O)(=O)c2ccc(Cl)cc2)cc1C`?
JMJD2A Tudor: -4.1%

How did O=S(=O)(/C=C/c1ccccc1)N1CCN(Cc2ccccc2)CC1 do in these assays?
Six1-Eya2 blk: 0.4; BAZ2B inh: -14.4%; JMJD2A Tudor: -6.1%; G9a block: 22.3%; CtBP-E1A inh: 5.9; HP1b binding inh: 29.9%

What do the screens show for `c1ccc2c(c1)NCCS2`?
Six1-Eya2 blk: 11.9; BAZ2B inh: 50.1µM*; JMJD2A Tudor: 50.1µM*; G9a block: 16.4%[0.501 µM]; CtBP-E1A inh: -10.5; HP1b binding inh: -25.7%

Compound activity from PubChem.
